Screening results (PubChem BioAssay)
HPGD block = blocks human HPGD enzyme activity. P15428. purified HPGD, NADH fluorescence kinetic, PGE2 substrate. Potency, µM, for the others: at the highest dose activity change, negative = inhibition, actives largely listed as inhibitors. 4.3% of 150,000 active. AID 894; active means well fitted inhibition curve with a large enough effect, not every such curve was filed as active; inconclusive means small, poorly fitted or top-dose-only effect, or another doubt; inactive means no such curve, though single readings can be large or run the other way; further: potency means the concentration at half of the fitted maximal effect
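20 nM HPGD preincubated 15 min at room temperature with compound in 50 mM Tris-HCl pH 8, 0.01% Tween 20. Started with 1 mM NAD+ and 30 uM prostaglandin E2; NADH fluorescence (360/450 nm) read 5 times over 30-s intervals, last minus first.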
GLA spleen mod = inhibits or activates alpha-galactosidase in human spleen homogenate; human spleen homogenate, 4MU-alpha-Gal fluorescence, 40 min; Potency, µM (highest dose often 80 µM), inactives show top-dose activity change, negative = inhibition, most hits filed as inhibitors; 0.008% of 240,000 active; P06280;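 further: potency means the concentration at half of the fitted maximal effect; 0% = enzyme with vehicle and -100% = no enzyme basal signal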
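Human spleen homogenate (1 ug) as enzyme source, 4-methylumbelliferyl-alpha-D-galactopyranoside 1 mM final, citrate/phosphate pH 5.0 with 0.01% Tween-20. Compounds 40 min at 37C, NaOH/glycine stop; fluorescence Ex 365/Em 440, Hill-fit AC50.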
PNC assembly inh = inhibitors of perinucleolar compartment assembly; PC3M PTB-GFP, PNC prevalence imaging, 16 h; active compounds read low; activity change (PNC), negative = inhibition, % at 10 µM; 3.1% of 140,000 active;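 active means readout at or below -70, meaning at least 70% loss of cells showing the perinucleolar compartment, a nuclear body marking cancer cells; inconclusive means readout between -30 and a set limit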;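 further: plate controls were DMSO wells for no effect and camptothecin positive control wells for full effect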
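Compounds are pinned in duplicate onto adhered PC3M cells stably expressing GFP-tagged PTB and incubated 16 h at 37 C. Cells are then fixed, nuclei stained with Hoechst, and PNC-positive cells counted.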
ALDH1A1 block = ALDH1A1 (human) enzyme inhibition; Purified ALDH1A1, NADH fluorescence, propionaldehyde substrate; 7.3% of 220,000 active; Potency, µM (series often up to 75.3 µM), for inactives: at the top dose activity, negative = inhibition, most hits filed as inhibitors; P00352; active means well fitted inhibition curve with a large enough effect, not every such curve was filed as active; inconclusive means small, poorly fitted or top-dose-only effect, or another doubt; inactive means no such curve, though single readings can be large or run the other way;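 further: potency means the concentration at half of the fitted maximal effect; plate controls were no enzyme wells and a reference inhibitor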
GLA inh pH 4.5 = blocks human alpha-galactosidase A at pH 4.5; P06280; purified enzyme, 4-MU-alpha-Gal fluorescence, pH 4.5; activity change, negative = inhibition, % at 105 µM; 230,000 tested, under 10 active; AID 1467;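 further: 0% = full activity with enzyme and -100% = basal without enzyme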
12-hLO inh = inhibitors of human 12-lipoxygenase (ALOX12) | P18054 | purified 12-hLO, xylenol orange hydroperoxide absorbance | Potency, µM (highest dose often 57.1 µM), inactives show at the highest dose activity change, negative = inhibition, most hits filed as inhibitors | 0.12% of 150,000 active | AID 1452; further: potency means the concentration at half of the fitted maximal effect; nearly all actives have a fitted effect of over 55% in size
Target sequence (P18054 whole entry, looked up): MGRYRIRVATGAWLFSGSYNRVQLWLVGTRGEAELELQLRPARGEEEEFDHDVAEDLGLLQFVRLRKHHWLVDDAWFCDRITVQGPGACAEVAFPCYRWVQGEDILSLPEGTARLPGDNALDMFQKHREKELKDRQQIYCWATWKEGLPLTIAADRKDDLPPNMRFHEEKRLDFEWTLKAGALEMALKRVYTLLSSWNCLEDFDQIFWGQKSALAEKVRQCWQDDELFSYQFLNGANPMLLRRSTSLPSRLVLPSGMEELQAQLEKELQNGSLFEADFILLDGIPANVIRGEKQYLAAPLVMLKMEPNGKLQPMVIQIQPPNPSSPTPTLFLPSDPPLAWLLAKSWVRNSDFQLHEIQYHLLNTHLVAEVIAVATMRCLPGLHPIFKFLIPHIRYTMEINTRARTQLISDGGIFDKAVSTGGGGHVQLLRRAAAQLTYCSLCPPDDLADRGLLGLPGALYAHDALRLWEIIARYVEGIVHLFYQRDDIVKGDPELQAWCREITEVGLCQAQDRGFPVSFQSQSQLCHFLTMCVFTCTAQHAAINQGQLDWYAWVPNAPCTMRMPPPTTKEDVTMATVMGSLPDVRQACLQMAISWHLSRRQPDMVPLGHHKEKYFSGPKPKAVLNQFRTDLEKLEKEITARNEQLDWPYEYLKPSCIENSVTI
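Hydroperoxide output read as Fe(III)-xylenol orange absorbance, 573-to-405 nm ratio, after 30 min reaction with 40 uM arachidonic acid. Enzyme: 150 nM purified human 12hLO, 15 min compound preincubation; 25 mM Hepes pH 7.0, room temperature.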
Starred values were filed as active, the others as inactive; u = inconclusive; x = no result given; [ ] = dose if it differs, or a comment. The list is not random: actives were taken first. Their share in the collection is about 10%. Unless noted, the call rests on the fitted dose curve; in most records, active means well fitted curve in the direction sought with a large enough effect; inconclusive means small, poorly fitted or top-dose-only effect, or another doubt; inactive means no such curve, though single readings can be large; an effect the other way counts as inactive or inconclusive. Unless noted, on the % scale 0 is the no-effect control and ±100 the full control effect.

SMILES	HPGD block	GLA spleen mod	PNC assembly inh	ALDH1A1 block	GLA inh pH 4.5	12-hLO inh
CNC(=O)NC(=O)CSc1nnc(-c2ccco2)n1Cc1ccccc1	-2.8%	8.9%	44.9	0.8%	0.1	-0.7%
O=C(CN1CCCCCCC1)N/N=C/c1ccc(F)c(F)c1	-1.3%	-12.6%	-1.1	-7.9%	-2.4	-0.7%
COC(=O)c1cccc(NC(=O)C(C)(C)C)c1	x	6.7%	x	x	-4.8	x
O=C(CCN1CCN(CC(=O)Nc2ccccc2Cl)CC1)Nc1ccccc1F	-9.8%	-4.0%	-22.2	-1.2%	-4.1	2.7%
COc1ccc(C(=O)c2c[nH]c(C(=O)NCC3CCCO3)c2)cc1 (stereo not drawn)	2µM*	-0.8%	18.8	u	5.0	-10.3%
CC1Cc2ccccc2N1C(=O)CN1CCC(n2nnc3cc(C(F)(F)F)ccc32)CC1 (stereo not drawn)	u	0.9%	-28.2	11.2µM*	-7.0	-1.0%
CCOC(=O)COc1cccc2c(=O)n(CC(=O)N3CCc4ccccc43)ccc12	-11.6%	5.6%	-110.6*	-5.3%	6.9	-0.2%
O=[N+]([O-])c1c(NCCO)cc(N2CCN(Cc3ccc4c(c3)OCO4)CC2)c2nonc12	-29.2%	3.9%	69.9	u	-12.3	-0.1%
CC(=O)[C@]1(O)CCC2C3CC(C)C4=CC(=O)C=CC4(C)[C@@]3(F)C(O)C[C@]21C (stereo partly drawn)	-1.8%	5.6%	x	-3.0%	5.2	0.2%
Cc1ccc(N2NC(=O)/C(=C\c3cc4c(cc3[N+](=O)[O-])OCO4)C2=O)cc1C	3.98µM*	-7.5%	29.9	17.8µM*	-4.7	-25.3%
O=C1CC(c2ccco2)Cc2nc(N3CCN(Cc4ccc5c(c4)OCO5)CC3)ncc21 (stereo not drawn)	u	-9.3%	-28.0	17.8µM*	-9.1	-9.7%
Cn1nnc(NC(=S)NC(=O)c2cc3ccccc3o2)n1	x	-1.3%	x	x	-3.5	x
O=C(CNC(=S)NC(=O)c1cccs1)c1ccccc1	-17.5%	6.3%	u	7.94µM*	-6.0	u
COc1cccc(-c2cncnc2NCc2cccs2)c1	x	6.0%	x	u	x	x
O=C(NCC1CCCO1)c1csc2c1CCCCC2 (stereo not drawn)	25.1µM*	-5.8%	17.7	-12.4%	0.3	4.0%
Cn1c(N)c(C(=O)COC(=O)CCC2CCCCC2)c(=O)n(C)c1=O	x	7.8%	x	-6.4%	-0.5	x
CN1C(=O)c2ccc(NC(=S)NC(=O)C(C)(C)C)cc2C1=O	x	-5.1%	42.3	u	-0.1	-11.3%
Oc1ccc2c(ccc3[nH]cnc32)c1	x	8.4%	x	0.5%	-6.0	x
O=C(Nc1nnc(SCc2ccc(F)cc2)s1)c1ccc2ncsc2c1	-19.2%	1.0%	-25.3	u	8.6	-4.7%
COc1ccc(NC(=O)CSc2nnc(-c3ccccc3)n2Cc2ccco2)c(OC)c1	-12.1%	0.3%	15.6	u	-16.0	-3.7%
COc1ccc(S(=O)(=O)N(CCCN2CCOCC2)Cc2cccc(OC)c2OC)cc1	-0.4%	4.3%	48.9	u	9.2	7.5%
C=CCSc1nc(-c2ccc3c(c2)OCO3)cc(C(F)(F)F)c1C#N	u	7.2%	-96.0*	u	12.3	-11.6%
Cc1ccc(CSCCNC(=O)c2ccc(Cl)c(S(=O)(=O)N3CCOCC3)c2)cc1	-4.7%	5.2%	10.7	u	-23.6	0.5%
CN[C@@H]1[C@H](O[C@H]2[C@@H](O[C@@H]3[C@@H](O)[C@@H](O)[C@@H](N=C(N)N)[C@@H](O)[C@@H]3N=C(N)N)O[C@@H](C)[C@]2(O)CO)O[C@H](CO)[C@@H](O)[C@@H]1O	-3.9%	5.2%[29.1 µM]	x	7.1%[20.9 µM]	1.9	-0.5%[25.6 µM]
CCOC(=O)c1[nH]c(=O)[nH]c1CN(Cc1ccco1)Cc1[nH]c(=O)[nH]c1C(=O)OCC	x	0.6%	x	6.8%	4.7	x
SMILES	HPGD block	GLA spleen mod	PNC assembly inh	ALDH1A1 block	GLA inh pH 4.5	12-hLO inh
COc1ccccc1C(=O)Nc1nnn(C)n1	0.1%	-4.1%	21.4	11.1%	8.5	6.0%
O=C1N2CCCc3cccc(c32)C12Nc1ccccc1S2 (stereo not drawn)	-16.6%	-7.0%	10.2	14.1µM*	-7.5	-21.3%
CC(C)(C)c1ccc(-c2cn(-c3ccc(Br)cc3)c3[n+]2CCCS3)cc1	x	-4.0%	x	u	6.8	x
COc1cc(OC)c2c(c1C(CCN1CCCC(C)C1)c1ccc(N(C)C)cc1)OC(=O)CC2c1ccc(N(C)C)cc1 (stereo not drawn)	x	5.9%	x	x	x	x
CCOc1ccc(N/C(C)=C\C(=O)c2ccc3c(c2)OCCO3)cc1	x	16.4%	x	12.6µM*	-11.7	x
N#C/C(=C\c1ccc(-c2ccccc2[N+](=O)[O-])o1)C(=O)Nc1nc(-c2cccs2)cs1	-13.9%	4.5%	-0.1	1.78µM*	1.5	-3.3%
O=C1NC(c2ccc(-c3ccccc3[N+](=O)[O-])o2)C(C(=O)c2ccc(F)cc2)C(O)(C(F)(F)F)N1 (stereo not drawn)	-3.5%	3.7%	-22.2	u	6.9	-0.6%
CC(C)(C)c1ccc(S(=O)(=O)/C=C\C#N)cc1	2.82µM*	13.2%	x	0.0562µM*	-3.4	-8.3%
CC1(C)O[C@@H]2O[C@H]([C@H](O)CO/N=C3/[C@H]4O[C@@H]4[C@@H](O)[C@H]4[C@H]3CCn3c(=O)n(-c5ccccc5)c(=O)n34)[C@@H](O)[C@@H]2O1	x	-10.0%[17.5 µM]	x	6.0%[13.5 µM]	x	x
CSc1ccccc1-n1nnnc1SCC(=O)Nc1ccccc1C	-0.3%	10.2%	-14.0	12.6µM*	5.0	-3.1%
O=C(CC1S/C(=N/N=C/c2ccco2)NC1=O)Nc1cccc(Cl)c1Cl (stereo not drawn)	x	-7.4%	x	-13.2%	-0.4	x
CCN(CC)S(=O)(=O)c1ccc(N2CCCCC2)c(NC(=O)c2ccncc2)c1	x	-1.2%	x	11.2µM*	-3.3	x
CC#CCN1c2ccccc2[C@]23C[C@@H](C(=O)OC)N(S(=O)(=O)c4ccc([N+](=O)[O-])cc4)C2=NC(C(=O)OC)=C(C(=O)OC)[C@H]13	-3.0%	7.8%[17.5 µM]	x	15.7%[13.5 µM]	3.6	0.9%[11.4 µM]
O=[N+]([O-])c1ccc(O)c(N=Cc2sc3ccccc3c2O)c1	14.1µM*	10.0%	15.2	u	-9.6	-3.9%
CC(=O)NC(Cc1ccccc1)C(C)=O (stereo not drawn)	x	0.0%	x	13.6%	2.4	x
O=C(Nc1ccc(S(=O)(=O)Nc2ncccn2)cc1)c1ccc2ncsc2c1	x	2.2%	x	7.08µM*	1.5	x
C=CCOc1cccc(C2C(C(=O)c3ccco3)=C(O)C(=O)N2CCN(CC)CC)c1 (stereo not drawn)	-9.5%	-17.8%	-133.8*	-6.5%	-12.3	5.3%
COc1ccc(O[C@H]2C=C[C@@H](c3ccccc3)O[C@H]2COC(=O)CC/C(C)=N\O[C@@H](C)c2cn([C@H](CO)Cc3ccccc3)nn2)cc1	x	-9.0%[17.5 µM]	x	3.5%[13.5 µM]	x	x
O=C(CSc1nnc(-c2cccs2)o1)N1CCOCC1	-20.6%	-3.3%	-21.2	-3.9%	6.7	2.2%
O=C(c1ccc(S(=O)(=O)N2CCOCC2)cc1)N(c1cccc(Cl)c1)C1C=CS(=O)(=O)C1 (stereo not drawn)	x	12.8%	x	-2.3%	7.0[21.1 µM]	x
Cc1ccc(S(=O)(=O)NCCSc2nnnn2-c2ccccc2)cc1	-17.6%	3.7%	u	1µM*	1.7	-7.2%
O=C(CNS(=O)(=O)c1ccccc1)NCC(=O)OCc1ccc(C(=O)c2ccccc2)cc1	20µM*	8.2%	29.6	-21.6%	-2.9	1.5%
CN(C)S(=O)(=O)c1cccc(NS(=O)(=O)c2ccc(Cl)s2)c1	-2.6%	4.9%	30.0	u	1.6	-2.6%
